Screens deposited in PubChem by several laboratories.
PERK inhibitor = block of dimerizer-induced PERK translation repression, primary screen, PERK inhibitor project, CHO PERK-DD cells, SEAP luminescence, HTS; inhibition, % at 5.6 µM; CHO PERK-DD fusion, SEAP luminescence translation reporter; 220,000 compounds, 0.17% hits; Eukaryotic translation initiation factor 2-alpha kinase 3 (Homo sapiens), Q9NZJ5;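 active = inhibition above the mean inhibition of all tested compounds plus 3 SD, set separately per screening campaign, cut at about 2.9% in these data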;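 note: PERK kinase domain activated by AP20187 dimerizer at 100 nM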
EP2 modulator = EP2 receptor modulators, cAMP readout, primary screen, cell-based, HTRF cAMP, PGE2 stimulation | Prostaglandin E2 receptor EP2 subtype (Homo sapiens), P43116 | 260,000 compounds, 0.83% hits | AID 940, 2007 | EP2-expressing cells, cAMP HTRF FRET, PGE2 co-stimulation | induction, % at 25 µM;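 active = compounds whose cAMP rise, as percent of the full-agonist control response, exceeds 60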;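 note: rat C6 glioma line stably carrying human EP2 under a CMV promoter; the protocol text gives 20 µM as final concentration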
Target sequence (P43116 whole entry, looked up): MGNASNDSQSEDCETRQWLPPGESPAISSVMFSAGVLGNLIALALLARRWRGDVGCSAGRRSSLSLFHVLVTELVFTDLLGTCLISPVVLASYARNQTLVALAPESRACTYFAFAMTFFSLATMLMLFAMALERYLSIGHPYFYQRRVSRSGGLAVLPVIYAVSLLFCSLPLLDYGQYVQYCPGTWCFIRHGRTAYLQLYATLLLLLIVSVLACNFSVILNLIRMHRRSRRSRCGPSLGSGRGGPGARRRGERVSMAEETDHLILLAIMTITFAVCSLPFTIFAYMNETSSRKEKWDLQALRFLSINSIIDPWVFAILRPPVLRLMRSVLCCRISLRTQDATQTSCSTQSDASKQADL
eIF4E 4G PPI = eIF4E–eIF4G protein interaction inhibitors, primary screen, biochemical, uHTS, TR-FRET, eIF4GI fragment; Eukaryotic translation initiation factor 4E (Mus musculus) + Eukaryotic translation …; TR-FRET eIF4E-eIF4GI(517-606) binding, 2 h; inhibition, % at 21.7 µM; 220,000 compounds, 0.37% hits; AID 782, 2007;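 active = inhibition above about 30%, limit read from the data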
EP2 antag = human EP2 receptor antagonists, primary screen, TR-FRET cAMP, C6 glioma cells. Prostaglandin E2 receptor EP2 subtype (Homo sapiens), P43116. AID 1422, 2008. 260,000 compounds, 0.52% hits. inhibition, % at 25 µM. C6 glioma cells expressing human EP2; cells stimulated with saturating PGE2;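 active = percent inhibition above 40 after rounding to a whole number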;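 note: rat C6 glioma host cells with rolipram phosphodiesterase inhibitor present; the protocol text gives 20 µM as final concentration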
EP2 cAMP induct = cAMP induction in EP2, EP4, beta2-AR and parental cells, confirmation, counter-screen for EP2 modulator project, cell-based, five parallel assays, C6 glioma, HEK293; shares compounds with EP2 modulator; cAMP HTRF induction; plus low (about EC15) PGE2 agonist; calls only at 20 µM (by protocol); 1,300 compounds, 47% hits;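 active = cAMP induction above 50% in the main assay while under 30% in all four parallel counter assays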;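 note: rat C6 glioma cells stably expressing human EP2 receptor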
Of the large screens only hits and unclear results are named; the others gave an inactive call (follow-up assays come after a bar, where shown); ! = not confirmed by another sample. The list is not random: actives were taken first. Their share in the collection is about 1.8%.

Cc1ccc(C(=O)O)cc1NC(=S)NC(=O)c1ccc(-c2ccccc2)cc1	EP2 modulator 74 | EP2 cAMP induct active
Cc1cc(-c2ccccc2)nc2cc(C(=O)N(Cc3ccccc3)Cc3ccccc3)nn12	EP2 modulator 72 | EP2 cAMP induct active
CCC1CCc2c(sc3ncnc(N4CCOCC4)c23)C1 (centres undefined)	none | EP2 cAMP induct active
S=c1[nH]nc(-c2ccccc2)n1/N=C/c1ccc(-c2ccccc2Cl)o1	EP2 modulator 78 | EP2 cAMP induct active
COc1ccc(C2CC(C(F)(F)F)n3nc(C(N)=O)c(Cl)c3N2)cc1OC (centres undefined)	EP2 modulator 75 | EP2 cAMP induct inactive
Cc1ccc2[nH]c(=O)c(CN(Cc3ccc4c(c3)OCO4)C(=O)NCc3ccccc3)cc2c1	none (no result: PERK inhibitor, eIF4E 4G PPI)
Cc1ccc(N(C(=O)c2snc(C(N)=O)c2N)C(C(=O)NCCC(C)C)c2ccco2)cc1 (centres undefined)	EP2 modulator 78 | EP2 cAMP induct inactive
Cc1ccc(S(=O)(=O)n2c3ccc(Cl)cc3c3nc(C)sc32)cc1	EP2 modulator 90 | EP2 cAMP induct active
CC(C)OC(=O)Cn1c(=O)sc2ccccc21	none
CC(C)(C)C(=O)NC(=S)N1CCCC1	none
COc1ccccc1C(CC(=O)c1ccccc1)CC(=O)c1ccccc1	EP2 modulator 67 | EP2 cAMP induct active
COC(=O)Cn1c2ccc(Cl)cc2c2nc(C)sc21	none
O=C(NC(=S)Nc1ccc(S(=O)(=O)Nc2nccs2)cc1)c1ccccc1	none
O=C(O)COc1ccc2occ(C(=O)c3ccccc3)c2c1	EP2 modulator 66 | EP2 cAMP induct active
O=c1c2ccccc2c(=O)n(Cc2ccccc2)n1Cc1ccccc1	EP2 modulator 66 | EP2 cAMP induct active
N#Cc1c(NC(=O)CSc2nnc(-c3ccco3)n2-c2ccccc2)sc2c1CCC2	none
COc1cc(CN2CCC(C(=O)N3CCN(c4ccccc4F)CC3)CC2)cc(OC)c1OC	EP2 modulator 79 | EP2 cAMP induct inactive
CCCSc1ncnc2sc(C)c(C)c12	none | EP2 cAMP induct inactive
CC(=O)NC1CC2CCCC(C1)N2Cc1cccs1 (centres undefined)	none (no result: PERK inhibitor, eIF4E 4G PPI)
CC(C)OC(=O)c1c(NC(=O)c2cccs2)sc2c1CCCC2	none | EP2 cAMP induct active
O=C(COC(=O)c1cccs1)Nc1cccc(S(=O)(=O)N2CCOCC2)c1	none
CN1[C@@H](C(=O)N2CCCCC2)C[C@@H](c2ccco2)NS1(=O)=O	none (no result: PERK inhibitor, eIF4E 4G PPI, EP2 antag)
CC(=O)Oc1cccc(N2C(=O)c3ccc(C(=O)O)cc3C2=O)c1	none
COc1ccc(OC)c(C2=Nn3c(nnc3-c3ccco3)SC2)c1	EP2 modulator 74 | EP2 cAMP induct active
COc1ccc(NC(=O)c2cccs2)cc1	none
CCSc1cc(C2C(C#N)=C(N)OC3=C2C(=O)CC(C)(C)C3)c(C)o1 (centres undefined)	none (no result: PERK inhibitor, eIF4E 4G PPI)
CCc1nnc(NS(=O)(=O)c2ccc(NC(=S)Nc3ccc(F)cc3)cc2)s1	none
COc1ccc(C2=Nn3c(nnc3C3CCCCC3)SC2)cc1OC	EP2 modulator 77 | EP2 cAMP induct active
O=C(Nc1nc(-c2cccs2)c(-c2ccccc2)s1)c1ccco1	EP2 modulator 73 | EP2 cAMP induct active
O=S(=O)(Nc1ccc(S(=O)(=O)N2CCCC2)cc1)c1ccc(Cl)cc1	none (no result: PERK inhibitor, eIF4E 4G PPI)
O=C(CSc1nnc(-c2ccncc2)n1C1CCCCC1)NC1CCCC1	none (no result: PERK inhibitor, eIF4E 4G PPI)
CCOC(=O)C1=C(N)OC2=C(C(=O)CC(C)(C)C2)C1c1ccc(CC)s1 (centres undefined)	EP2 modulator 73 | EP2 cAMP induct active
O=C(NCCC1=CCCCC1)c1cccc2c1C(=O)N(C1CCCCC1)C2	EP2 modulator 85 | EP2 cAMP induct active
O=C1CCC(c2ccccc2)=NN1Cc1c(F)cccc1Cl	EP2 modulator 66 | EP2 cAMP induct active
CCCCCc1ccc(-c2ccc(=O)[nH]n2)cc1	EP2 modulator 89 (no result: EP2 antag) | EP2 cAMP induct inactive
COC(=O)c1c(NC(=O)c2cccs2)sc2c1CCC(C)C2 (centres undefined)	EP2 modulator 64 | EP2 cAMP induct inactive
CCOC(=O)c1c(NC(=O)CN2C(=O)NC3(CCCCCC3)C2=O)sc(C)c1-c1ccc(C)cc1	EP2 modulator 68 | EP2 cAMP induct active
Cc1cccc(Cn2c(SC(C)C)nc3c2c(=O)n(C)c(=O)n3C)c1	none (no result: PERK inhibitor, eIF4E 4G PPI)
CC(Sc1nnc(-c2cccs2)n1Cc1ccccc1)C(=O)NCc1ccc2c(c1)OCO2 (centres undefined)	EP2 modulator 70 | EP2 cAMP induct inactive
COc1ccc(C(=O)Nc2cc(C)nn2-c2nc3ccccc3[nH]2)c(OC)c1	EP2 modulator 70 | EP2 cAMP induct active
Cc1nn2cccnc2c1C(=O)N1CCC(CCc2ccccc2C(F)(F)F)CC1	none (no result: PERK inhibitor, eIF4E 4G PPI)
CC(=O)c1nnn(-c2ccc(F)cc2)c1Nc1cccnc1	none (no result: PERK inhibitor, eIF4E 4G PPI)
CCOC(=O)c1c(NC(=O)CSc2nnc(N)s2)sc(C)c1-c1ccc(C)cc1	EP2 modulator 65 | EP2 cAMP induct active
O=C(CSc1nc2ccccc2n1CCc1ccccc1)N1CCOCC1	none
Cc1cccc(N=N/C(=C\O)C(=O)c2ccc(Br)cc2)c1	EP2 modulator 97 | EP2 cAMP induct active
COc1ccc(N=N/C(=C\O)C(=O)c2cccs2)cc1	EP2 modulator 67 | EP2 cAMP induct inactive
CCc1cc(=S)n2c([nH]c3ccccc32)c1C#N	none
COc1ccc(-c2cc(C(F)(F)F)n3nc(C(=O)N(C)Cc4ccccc4)cc3n2)cc1OC	none | EP2 cAMP induct inactive
CC(C)Cc1cc(C(=O)NCc2cccnc2)no1	none
Cc1ccc(S(=O)(=O)Nc2ccc(Cl)cc2C(=O)c2ccc(F)cc2)cc1	EP2 modulator 67 | EP2 cAMP induct inactive
O=C(CN1C(=O)c2ccccc2C1=O)Nc1ccccc1C(=O)NC1CCCCCC1	none
O=C(O)c1cc2cc(F)ccc2[nH]1	EP2 modulator 113! | EP2 cAMP induct inactive
Cc1ccnc(SCC(=O)n2c3c(c4ccccc42)CC(C)CC3)n1 (centres undefined)	EP2 modulator 74 | EP2 cAMP induct active
CCOC(=O)Cn1nc2sc3ccccc3n2c(=O)c1=O	none
Cn1nc(C(F)(F)F)c(/C=N/OC(=O)c2ccccc2)c1Sc1ccc(Cl)cc1	EP2 modulator 70 | EP2 cAMP induct inactive
